Several values for one entry are separate records, joined by “and”; a condition that tells them apart may be missing. Identical values can stand only once. Counter-ions that a name gives are not always drawn.

For assay [1], the system named is U-2932. Put plainly: growth inhibition by drug alone (1 - RLU/untreated control) (fraction); higher = stronger inhibition. The note with it: 177Lu-lilotomab satetraxetan 0 ug/ml. The essentials: (§1)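 With or without 18 h pretreatment by a radiolabelled anti-CD37 antibody conjugate (~600 MBq/mg; 0.5 µg/ml RIVA, 1 µg/ml U-2932), RIVA and U-2932 cells were washed and plated at 3,000 cells/well. Pre-printed compound doses were 10/100 nM for RIVA and 10/1,000 nM for U-2932. Growth inhibition uses RealTime-Glo RLU relative to the untreated no-drug wells. The calculation is 1 − RLU/mean of 48 such wells per plate, with reads daily from day 3 after 1 h at 37°C.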

The test system of assay [2] is RIVA. The description is as above. The conditions noted are these: 177Lu-lilotomab satetraxetan 0 ug/ml. The essentials: as §1
The subject of assay [3] is U-2932. Description: growth inhibition by drug plus 177Lu-lilotomab satetraxetan (1 - RLU/untreated control) (fraction); higher = stronger inhibition. The conditions noted are these: 177Lu-lilotomab satetraxetan 1 ug/ml. The essentials: as §1
In assay [4] the test system is RIVA. The description is as above. The conditions noted are these: 177Lu-lilotomab satetraxetan 0.5 ug/ml. The essentials:
as §1

With `C[C@@H]1CCN(C(=O)CC#N)C[C@@H]1N(C)c1ncnc2[nH]ccc12`, the “growth inhibition by drug alone” value with U-2932 [1] (1000 nM, time (day): 5) was -0.0604 and -0.0478; in the assay with RIVA [2] (10 nM, time (day): 6), -0.145 and -0.158; in the assay with RIVA [2] (100 nM, time (day): 6) it was -0.23 and -0.152. For the same compound, the “growth inhibition by drug plus 177Lu-lilotomab satetraxetan” value with U-2932 [3] (10 nM, time (day): 3) is -0.0798 and -0.0527; in the assay on U-2932 [3] (1000 nM, time (day): 3), -0.1 and -0.107; in the assay with RIVA [4] (10 nM, time (day): 3), 0.396 and 0.421; with RIVA [4] (10 nM, time (day): 4), 0.461 and 0.516; in the assay with RIVA [4] (10 nM, time (day): 5) it was 0.484 and 0.536; in the assay on RIVA [4] (10 nM, time (day): 6), 0.5 and 0.538. Also, the “growth inhibition by drug plus 177Lu-lilotomab satetraxetan” value in the assay with RIVA [4] (100 nM, time (day): 3) is 0.367 and 0.379; with RIVA [4] (100 nM, time (day): 4), 0.424 and 0.434; in the assay on RIVA [4] (100 nM, time (day): 5), 0.412 and 0.435; in the assay on RIVA [4] (100 nM, time (day): 6) it was 0.396 and 0.419.
Consider `COC1=CC(c2cc3ccccc3[nH]2)=N/C1=C\c1[nH]c(C)cc1C` [Obatoclax mesylate (GX15-070)], for which the “growth inhibition by drug plus 177Lu-lilotomab satetraxetan” value in the assay on U-2932 [3] (10 nM, time (day): 3) amounted to 0.00229; with U-2932 [3] (10 nM, time (day): 4) it was 0.0671; in the assay on U-2932 [3] (10 nM, time (day): 5) it was 0.129; in the assay with U-2932 [3] (10 nM, time (day): 6), 0.144; in the assay on U-2932 [3] (1000 nM, time (day): 3), 0.143; with U-2932 [3] (1000 nM, time (day): 4), 0.163. Also, the “growth inhibition by drug plus 177Lu-lilotomab satetraxetan” value with U-2932 [3] (1000 nM, time (day): 5) stood at 0.242; with U-2932 [3] (1000 nM, time (day): 6), 0.343; in the assay on RIVA [4] (10 nM, time (day): 3) it was 0.479; in the assay on RIVA [4] (10 nM, time (day): 4), 0.58; with RIVA [4] (10 nM, time (day): 5), 0.604; in the assay on RIVA [4] (10 nM, time (day): 6), 0.618. In addition, the “growth inhibition by drug plus 177Lu-lilotomab satetraxetan” value stood at 0.201 in the assay with RIVA [4] (100 nM, time (day): 3); 0.411 in the assay on RIVA [4] (100 nM, time (day): 4); 0.412 in the assay with RIVA [4] (100 nM, time (day): 5); 0.435 in the assay on RIVA [4] (100 nM, time (day): 6).
As for `O=C(O)C1(C(=O)O)CCC1.[NH2-].[NH2-].[Pt+2]` [Carboplatin], the “growth inhibition by drug alone” value in the assay on U-2932 [1] (10 nM, time (day): 3) was 0.0266; with U-2932 [1] (10 nM, time (day): 4), -0.0103; in the assay on U-2932 [1] (10 nM, time (day): 5), -0.0119; in the assay on U-2932 [1] (10 nM, time (day): 6), -0.000763; with U-2932 [1] (1000 nM, time (day): 3), -0.0124; in the assay on U-2932 [1] (1000 nM, time (day): 4), -0.0343. In addition, the “growth inhibition by drug alone” value in the assay with U-2932 [1] (1000 nM, time (day): 5) is -0.0455; in the assay with U-2932 [1] (1000 nM, time (day): 6) it was 0.00969; in the assay with RIVA [2] (10 nM, time (day): 3) it was -0.0898; in the assay with RIVA [2] (10 nM, time (day): 4) it was -0.143; in the assay with RIVA [2] (10 nM, time (day): 5), -0.162; in the assay on RIVA [2] (10 nM, time (day): 6), -0.249. In addition, the “growth inhibition by drug alone” value in the assay on RIVA [2] (100 nM, time (day): 3) was -0.121; in the assay with RIVA [2] (100 nM, time (day): 4), -0.164; with RIVA [2] (100 nM, time (day): 5), -0.182; with RIVA [2] (100 nM, time (day): 6), -0.229. Further, the “growth inhibition by drug plus 177Lu-lilotomab satetraxetan” value was -0.0315 in the assay with U-2932 [3] (10 nM, time (day): 3); 0.0327 with U-2932 [3] (10 nM, time (day): 4); 0.0748 in the assay on U-2932 [3] (10 nM, time (day): 5); 0.141 with U-2932 [3] (10 nM, time (day): 6); 0.0161 in the assay on U-2932 [3] (1000 nM, time (day): 3); 0.0456 with U-2932 [3] (1000 nM, time (day): 4). In addition, the “growth inhibition by drug plus 177Lu-lilotomab satetraxetan” value in the assay on U-2932 [3] (1000 nM, time (day): 5) came out at 0.0793; with U-2932 [3] (1000 nM, time (day): 6), 0.221.

For the origin of these results see the supplement of paper PMC6897291.
